TRHR agonist: TRH receptor (human) agonism. activation, % at 2 µM. TRHR cells, calcium flux fluo-8, FDSS agonist mode. hit rate 0.18% among 360,000; note: 0% is about no effect
Target sequence (P34981 whole entry, looked up): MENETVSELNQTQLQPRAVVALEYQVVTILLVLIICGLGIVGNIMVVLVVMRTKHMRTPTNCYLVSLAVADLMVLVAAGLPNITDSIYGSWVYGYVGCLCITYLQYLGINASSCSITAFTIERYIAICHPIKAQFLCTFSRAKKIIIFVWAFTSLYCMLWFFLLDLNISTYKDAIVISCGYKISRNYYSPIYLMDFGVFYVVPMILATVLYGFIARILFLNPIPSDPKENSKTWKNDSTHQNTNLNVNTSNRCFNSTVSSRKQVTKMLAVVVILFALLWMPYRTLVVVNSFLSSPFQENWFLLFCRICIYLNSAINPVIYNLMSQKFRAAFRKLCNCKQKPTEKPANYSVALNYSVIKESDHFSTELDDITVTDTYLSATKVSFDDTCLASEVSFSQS
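TRHR-expressing cells, plated overnight in medium with 10% serum, were loaded with fluo-8 calcium dye at room temperature. After a 10 s baseline, library compound was pin-added and calcium release was recorded kinetically (ex 480/em 530) as agonist response.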
D1 antag: human D1 dopamine receptor antagonism | P21728 | HEK293 TREx D1 cells, calcium flux, dopamine EC80; hits give low values | activity change, negative = inhibition, % at 10 µM | hit rate 3.2% among 360,000 | AID 504652; in the data active = activity change below about -30%; note: % is set by controls: 0 for no effect and ±100 for the full control effect
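Cells carrying a force-coupled, tetracycline-inducible human D1 receptor report calcium flux. Each well gets a 10 s baseline, compound with 180 s monitoring, then an EC80 dopamine stimulus with a second 180 s kinetic read.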
D1 agonist: activates the human D1 dopamine receptor; AID 504660; activation, % at 2 µM; P21728; HEK293 T-REx D1 cells, calcium flux, agonist mode; hit rate 1% among 360,000; note: 0% is about no effect
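Tetracycline-induced HEK293 TREx D1 cells, force-coupled to calcium signalling, were dye-loaded with a no-wash calcium kit. Compound was pin-added after a 10 s baseline. Fluorescence was read kinetically at 1 cycle/s for 180 s, with calcium rises flagged as agonism.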
D1 PAM: human D1 dopamine receptor positive modulation | P21728 | HEK293 TREx D1 cells, calcium flux, dopamine EC20 potentiation | potentiation, % at 10 µM | hit rate 0.036% among 360,000 | AID 504651; in the data active = potentiation above about 30%; note: 0% is about no effect
TRHR enhancer: allosterically enhances the human TRH receptor; hit rate 0.66% among 360,000; enhancement, % at 2 µM; TRHR cells, fluo-8 calcium fluorescence, EC20 TRH enhancement; in the data active = enhancement above about 30%; note: 0% is about no effect
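Enhancer read-out: after compound pinning and an initial kinetic agonist-mode read, an EC20 of TRH (10 nM final) was injected and fluo-8 calcium signal (Ex 480/Em 530) followed at 1 s/cycle for 100 cycles in TRHR-expressing cells.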
Active calls of the source: *; x = not tested or not shown; ! = not active in a repeat. In the library only some 4.6% were active in any assay of this set; here they are far more common. Cut-off read from the data, not from the text of the source, unless noted: active = activation above about 30%; inactive = the rest.

SMILES	TRHR agonist	D1 antag	D1 agonist	D1 PAM	TRHR enhancer
O=C(CCCN1C(=O)c2ccccc2C1=O)Oc1ccc(F)cc1	0	-32*	0	-6	1
C=C[C@@H]1c2cc(C)ccc2N(S(=O)(=O)c2ccc(C)cc2)[C@H](c2ccc(OC(C)=O)cc2)C1(C#N)C#N	1	x	40*	0	-3
COc1cc(-c2noc(-c3cc4cccc(C)c4oc3=O)n2)cc(OC)c1OC	-1	5	1	-4	6
Cc1[nH]c2ccc(F)cc2c(=O)c1SC(F)(F)C(F)F	0	-42*	20	-1	-8
COc1ccc(NC(=O)C2CCC(CNS(=O)(=O)c3ccc(Br)s3)CC2)c(OC)c1 (centres undefined)	0	-18	1	-3	0
Cn1nc(C(=O)N2CCN(c3ccccc3F)CC2)c2c1-c1ccccc1SC2	0	-35*	4	-3	-22
COc1ccc(C(=O)Nc2nc3ccc(S(=O)(=O)N4CCCC4)cc3s2)cc1	0	-32*	1	1	2
CN1CCN(c2ccc(Cl)cc2NC(=O)CN2C(=O)NC(C)(c3ccccc3)C2=O)CC1 (centres undefined)	0	-10	-1	-3	-5
COc1cc(CCCN2C(=O)C(=O)NC[C@@H]2C(C)O)cc(OC)c1OC (some centres undefined)	0	-37*	6	-3	0
CCOC(=O)c1cc2sccc2n1CC(=O)Nc1ccc(OC)cc1OC	0	-39*	7	-3	20
COc1ccccc1NC(=O)C1CCN(S(=O)(=O)c2ccc3c(c2)NC(=O)C(C)S3)CC1 (centres undefined)	1	-30*	13	-1	-1
N#Cc1ccc(NC(=O)Nc2ccc(Oc3ccc(NC(=O)Nc4ccc(C#N)cc4)cc3)cc2)cc1	0	11	16	-4	37*
COc1ccc(N(CC(=O)Nc2c(C)n(C)n(-c3ccccc3)c2=O)S(=O)(=O)c2ccc(F)cc2)cc1	0	8	3	-2	-2
CC(C)CC(=O)Nc1nnc(SCC(=O)Nc2nccs2)s1	0	-35*	7	-1	3
COc1cc(NC(=O)Cc2cccs2)cc(OC)c1	0	-33*	2	15	1
CSc1ccc(CN2CCC(CO)(CCOc3ccccc3)CC2)cc1	2	5	41*	-8	0
CCCNC(=O)C1CC(=O)N(c2ccc(OCc3ccc(Cl)cc3)cc2)C1 (centres undefined)	0	-7	12	1	-3
Cc1ccc(C2NC(=O)c3ccccc3N2)s1 (centres undefined)	1	-10	0	6	35*
O=C(CSc1nccn1-c1cccc(Cl)c1)Nc1cccc(C(F)(F)F)c1	0	3	2	-4	-2
CCc1nnc2c(NCc3ccccc3OC)nc3ccccc3n12	0	-8	1	-1	3
COC(CNC(=O)c1ccc(N2CCc3ccccc32)c([N+](=O)[O-])c1)OC	1	-31*	10	-5	-3
Cc1c(NC(=O)c2cc3c(s2)-c2ccccc2OC3)cccc1[N+](=O)[O-]	1	-40*	3	-8	13
CCCCCC(=O)Nc1cccc(S(=O)(=O)NC2=NCCCCC2)c1	1	-24	1	2	3
COc1ccc(N2CC(NC(=O)c3cc4ccccc4o3)CC2=O)cc1 (centres undefined)	0	x	-1	-2	-1
Cc1cc(OC(C)C(=O)N(Cc2ccco2)Cc2ccccc2F)cc(C)c1Cl (centres undefined)	4	-3	13	2	-2
SMILES	TRHR agonist	D1 antag	D1 agonist	D1 PAM	TRHR enhancer
O=C(CCCN1C(=O)/C(=C\c2cccs2)SC1=S)Nc1ccc(C(=O)O)cc1	3	12	3	-2	7
O=C(CSc1ncc(-c2ccccc2)nn1)NCc1ccco1	0	8	1	-1	8
CC(=O)c1cccc(NC(=O)c2c(N3CCCC3=O)c3cc(F)ccc3n2C)c1	0	-25	0	-2	0
CC(=O)c1c(C)[nH]c(C(=O)COc2cc(C)ccc2C(C)C)c1C	0	-36*	19	-15	-4
CCOCCCNC(=O)NC(CCC(C)C)c1c(-n2cccc2)sc2c1CCN(C)C2 (centres undefined)	0	-1	17	0	-3
CCOc1ccc(CC2c3cc(OCC)c(OCC)cc3CCN2C(=O)c2cc(OC)c(OC)c(OC)c2)cc1OCC (centres undefined)	-1	6	4	-8	1
C=C1CCC2[C@](C)(CO)[C@H](O)CC[C@@]2(C)[C@@H]1/C=C/C1=CCOC1=O (some centres undefined)	1	-66*	2	-6	-1
CCOC(=O)c1cnc2c(ccc3ccccc32)c1Nc1ccccc1O	0	-47*	1	-4	1
COc1cc(/C=C2\SC(=S)N(CC(=O)NC(C)(C)C)C2=O)cc(OC)c1OC	2	-61*	11	-10	-3
Cc1c2cnn(CC(=O)Nc3ccc(F)cc3F)c(=O)c2c(C)n1Cc1cccc(Cl)c1	1	6	12	-3	-3
Cc1ccc(C)c(OCCSc2nc3ccccc3n2CC(=O)N2CCOCC2)c1	1	5	-2	-2	-3
O=C(NCc1ccccc1)c1nc2ccccc2s1	0	-39*	3	-4	2
NC(=O)CC(NC(=O)Cc1ccc(Br)cc1)c1ccc(NCCN2CCCCC2)c([N+](=O)[O-])c1 (centres undefined)	0	-45*	4	0	10
COc1ccccc1CN(CC(=O)NCc1ccc2c(c1)OCO2)C(=O)c1csnn1	0	-2	-2	4	-8
COc1cccc(-c2nc(SCC(=O)NC3CCCC3)c(-c3ccccc3)[nH]2)c1	1	-8	1	1	-2
O=C(Nc1cccc(S(=O)(=O)NC2=NCCCCC2)c1)c1cc(-c2ccccc2Cl)nc2ccccc12	0	-36*	5	-10	4
Cc1oc(-c2ccccc2F)nc1CSCC(=O)NCc1ccccc1	0	-26	2	2	3
Cn1cccc1/C=N/n1c(-c2ccc(Cl)cc2)n[nH]c1=S	0	-6	13	4	3
CSc1sc(-c2nnc(SCC(=O)Nc3ccccc3)n2C)c2c1C=CCC2	0	-36*	2	-1	1
O=C(Cc1c(F)cccc1Cl)NCc1cccnc1	0	-4	1	2	23
O=C(Nc1ncc(S(=O)(=O)c2ccc([N+](=O)[O-])cc2)s1)c1cccc2ccccc12	5	-4	56*	9	-3
Cc1ccc(C)c(S(=O)(=O)N2CCN(C(=O)c3ccc(OCc4c(C)noc4C)cc3)CC2)c1	0	-31*	10	-1	11
CCCCCc1ccc(OCCOCCn2c[n+](C)c3ccccc32)c(CCCCC)c1	-1	16	129*	-10	12
COC(=O)c1ccc(N)c(CS(=O)(=O)c2ccc(Cl)cc2)c1	-1	-4	0	-3	-3
CC(=O)c1c(C)[nH]c(C(=O)Nc2cccc(S(=O)(=O)N3CCOCC3)c2)c1C	1	4	2	-5	7
Cc1ccc(C(=O)N2CCN(c3cccc(Cl)c3)CC2)cc1C	0	-32*	2	-1	4
